High-throughput results deposited in PubChem BioAssay by several laboratories.
GDH-TPI counter – inhibits GDH-TPI coupling enzymes, artifact for Mtb FBA screen; GDH-TPI coupled enzyme counterscreen, NADH absorbance; inhibition, % at 4.8 µM; actives 1.2% (n = 360,000); AID 588335;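 also: 0% = DMSO wells and 100% = wells lacking the enzyme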
CCHFV vOTU inh – blocks the CCHF virus ovarian tumor domain protease | actives 0.55% (n = 370,000) | CCHFV vOTU protease, Pep-AMC fluorescence | AID 651958 | inhibition, % at 11.5 µM; also: 0% = vehicle wells with enzyme and 100% = no enzyme wells
FBA Mtb inh – Mtb fructose-bisphosphate aldolase inhibition; P9WQA3; purified M. tuberculosis FBA, fluorescence read-out; inhibition, % at 1 µM; actives 2.3% (n = 360,000); AID 588726; in the data active = inhibition above about 27%;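 also: 0% = vehicle and 100% = reference inhibitor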
Target sequence (P9WQA3 whole entry, looked up): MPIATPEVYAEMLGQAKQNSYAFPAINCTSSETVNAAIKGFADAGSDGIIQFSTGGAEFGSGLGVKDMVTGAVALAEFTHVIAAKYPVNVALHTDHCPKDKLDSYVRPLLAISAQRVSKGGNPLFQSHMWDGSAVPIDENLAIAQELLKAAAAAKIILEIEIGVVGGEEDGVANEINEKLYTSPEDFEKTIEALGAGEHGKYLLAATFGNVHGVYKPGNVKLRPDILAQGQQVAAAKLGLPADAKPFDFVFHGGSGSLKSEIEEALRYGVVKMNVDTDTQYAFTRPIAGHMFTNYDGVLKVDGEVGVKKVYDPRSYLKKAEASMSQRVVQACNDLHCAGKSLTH
3CLpro inhibitor – SARS-CoV 3CLpro protease inhibition. P0C6X7. recombinant SARS-CoV 3CLpro, quenched FRET peptide cleavage. inhibition, % at 6 µM. actives 0.14% (n = 290,000). AID 1706; in the data active = inhibition above about 12%
DUSP3 inh – blocks human VHR1 dual specificity phosphatase. P51452. recombinant VHR phosphatase, pNPP absorbance. inhibition, % at 13.3 µM. actives 0.52% (n = 290,000); in the data active = inhibition above about 50%
Target sequence (P51452 whole entry, looked up): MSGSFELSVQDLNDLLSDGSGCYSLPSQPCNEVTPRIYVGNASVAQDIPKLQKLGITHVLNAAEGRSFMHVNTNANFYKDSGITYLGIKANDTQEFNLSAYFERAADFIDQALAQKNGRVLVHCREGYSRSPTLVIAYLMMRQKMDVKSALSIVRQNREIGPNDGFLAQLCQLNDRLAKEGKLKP
RecA intein inh – Mtb RecA intein splicing inhibition; P9WHJ3; cell-free RecA intein splicing, fluorescence; inhibition, % (concentration not given with the values); actives 0.75% (n = 290,000); AID 2221; in the data active = inhibition above about 30%;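 also: 0% = vehicle wells and 100% = reference inhibitor control wells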
Active calls of the source: *. Shown are actives, neighbours in structure and some others; about 4.7% of the full set was active somewhere. Rule as the data show it, unless noted: active = inhibition above about 30%; inactive = the rest.

`CC(C)C[C@H]1COc2cccc(F)c2S(=O)(=O)N1` gave CCHFV vOTU inh -7.
For COc1ccccc1N1CCN(S(=O)(=O)c2ccc3c(c2)n(C)c(=O)c(=O)n3C)CC1 the results were CCHFV vOTU inh 0.
Screening Cc1cc(F)ccc1C(O)c1ncc(-c2ccc3ccccc3c2)[nH]1 (stereo unspecified) returned GDH-TPI counter 12, CCHFV vOTU inh -3 and FBA Mtb inh 17.
Screening CCOC(=O)c1cc2c(=O)n3ccccc3nc2n(CCCOC)c1=NC(=O)c1cccnc1 returned 3CLpro inhibitor -4, DUSP3 inh 4 and RecA intein inh -63.
COc1ccc(CSC2=C(C#N)C(=O)NC3(CCCCC3)S2)cc1 was read as GDH-TPI counter 34*, CCHFV vOTU inh 19 and FBA Mtb inh -3.
C=CCn1c(=N)c(C(=O)NCCCOC)cc2c(=O)n3cccc(C)c3nc21 was read as GDH-TPI counter 15, CCHFV vOTU inh -190, FBA Mtb inh active, 3CLpro inhibitor 0, DUSP3 inh 3 and RecA intein inh inactive.
Screening Cc1ccn(C(C)CC(=O)N2CCc3ccccc32)n1 (stereo unspecified) returned GDH-TPI counter -5, CCHFV vOTU inh -6, FBA Mtb inh -1, 3CLpro inhibitor -1, DUSP3 inh -17 and RecA intein inh 1.
O=C(O)COc1ccccc1C(Nc1cccnc1)c1cc(Cl)c2cccnc2c1O (stereo unspecified) was read as GDH-TPI counter 11, FBA Mtb inh 6, 3CLpro inhibitor 4, DUSP3 inh -2 and RecA intein inh 41*.
Screening Cn1c(=O)c2[nH]c(C3CCCC3)nc2n(C)c1=O returned GDH-TPI counter 0, CCHFV vOTU inh 2, FBA Mtb inh 2 and RecA intein inh -1.
COc1ccc2oc(=O)c(C(=O)NC3CCCCCC3)cc2c1 was read as GDH-TPI counter 17, CCHFV vOTU inh -6, FBA Mtb inh 10, 3CLpro inhibitor -2 and DUSP3 inh 50*.
For Cc1ccc(/C=N/NC(=O)c2ccc3nc[nH]c3c2)o1 the results were GDH-TPI counter 63*, CCHFV vOTU inh 22, FBA Mtb inh 2, 3CLpro inhibitor -2, DUSP3 inh -24 and RecA intein inh -2.
Screening O=C(CCl)Nc1cn(-c2ccccc2)nc1-c1ccc(F)cc1 returned GDH-TPI counter 1, CCHFV vOTU inh 14, FBA Mtb inh 1, 3CLpro inhibitor 12, DUSP3 inh 18 and RecA intein inh 46*.
O=C(NCCN1CCc2ccccc2C1)Nc1ccc([N+](=O)[O-])cc1 was read as GDH-TPI counter 40*, CCHFV vOTU inh 4, FBA Mtb inh 2, 3CLpro inhibitor -2, DUSP3 inh 17 and RecA intein inh -2.
For O=C(Cc1ccc(NC(=O)C2CCN(C(=O)C3CCCC3)CC2)cc1)Nc1cccc(C(=O)N2CCCCC2)c1 the results were GDH-TPI counter -5, CCHFV vOTU inh 2 and FBA Mtb inh 0.
Screening Cc1ccsc1C(=O)OCC(=O)c1ccc(OC(F)F)cc1 returned GDH-TPI counter 5, CCHFV vOTU inh 11 and FBA Mtb inh 0.
For Cn1nc(C(C)(C)C)cc1C(=O)N1CCCCC1c1cc(C(=O)Nc2ccc3c(c2)OCO3)no1 (stereo unspecified) the results were GDH-TPI counter 6, CCHFV vOTU inh 4 and FBA Mtb inh 0.
Cc1cc(C)c(NC(=O)c2cccc3c2C(=O)N(C2CCCCC2)C3)c(C)c1 was read as GDH-TPI counter 4, FBA Mtb inh -2, 3CLpro inhibitor 6, DUSP3 inh 6 and RecA intein inh -8.
For CC1Oc2cc3c(-c4c(O)cc(O)c5c(O)c6c(cc45)OC(C)C(C)C6=O)c(O)cc(O)c3c(O)c2C(=O)C1C (stereo unspecified) the results were GDH-TPI counter 27, FBA Mtb inh -2, 3CLpro inhibitor 1, DUSP3 inh 13 and RecA intein inh 87*.
`CCOc1cc(/C=C2\N=C(C)OC2=O)cc(Cl)c1OCC(=O)OC` gave GDH-TPI counter 6, CCHFV vOTU inh -9 and FBA Mtb inh 0.
For O=[N+]([O-])c1ccc(NC(=S)NCC(c2cccnc2)N2CCOCC2)cc1 (stereo unspecified) the results were GDH-TPI counter 12, CCHFV vOTU inh 6, FBA Mtb inh 0, 3CLpro inhibitor 7, DUSP3 inh 8 and RecA intein inh -1.
For CCC(C)NC(=O)c1ccc(Cl)c(S(=O)(=O)Nc2ccccc2N2CCOCC2)c1 (stereo unspecified) the results were GDH-TPI counter -5, CCHFV vOTU inh 9 and FBA Mtb inh -1.
CCOC(=O)Cc1csc(-n2sc3ccccc3c2=O)n1 was read as GDH-TPI counter 4, CCHFV vOTU inh 4, FBA Mtb inh -1, 3CLpro inhibitor 2, DUSP3 inh 21 and RecA intein inh 0.
For N=c1c(C(=O)NCc2ccc3c(c2)OCO3)cc2c(=O)n3ccccc3nc2n1CC1CCCO1 (stereo unspecified) the results were GDH-TPI counter 4, CCHFV vOTU inh -5, FBA Mtb inh 16, 3CLpro inhibitor -4, DUSP3 inh 9 and RecA intein inh 0.
`CCn1cc(-c2cc(C(=O)O)c3ccccc3n2)c(C)n1` gave GDH-TPI counter 8, CCHFV vOTU inh -59, FBA Mtb inh 130*, 3CLpro inhibitor -1, DUSP3 inh -23 and RecA intein inh -3.
Cc1c(C)c2c(OCC(=O)NCC(=O)NCC(=O)O)cc3c(c2oc1=O)CCC(C)(C)O3 was read as GDH-TPI counter 12, CCHFV vOTU inh -306, FBA Mtb inh active, 3CLpro inhibitor -1, DUSP3 inh -16 and RecA intein inh 0.
For CC(=O)Nc1ccc(C2=NN(c3ccccc3)C(c3cccs3)C2)cc1 (stereo unspecified) the results were GDH-TPI counter 7, CCHFV vOTU inh -18, FBA Mtb inh 189*, 3CLpro inhibitor 2, DUSP3 inh 34 and RecA intein inh -7.
`COc1cccc(NC(=O)CN(C)C(C)C(=O)N2CCCCC2)c1` (stereo unspecified) gave GDH-TPI counter 6, CCHFV vOTU inh 13 and FBA Mtb inh 4.
`CCOC(=O)N1CCN(c2c(NCc3ccccc3Cl)c(=O)c2=O)CC1` gave GDH-TPI counter 5, CCHFV vOTU inh 5, FBA Mtb inh 2, 3CLpro inhibitor 0, DUSP3 inh 25 and RecA intein inh 0.
`O=C(O)Cn1cc(C(=O)c2ccco2)c2ccccc21` gave GDH-TPI counter 32*, CCHFV vOTU inh 17, FBA Mtb inh -4, 3CLpro inhibitor -1, DUSP3 inh 10 and RecA intein inh -54.
Screening O=[N+]([O-])CC(=Nc1ccc(Cl)cc1)N/N=C\c1oc(O)c2ccccc12 returned GDH-TPI counter 4, CCHFV vOTU inh 33*, FBA Mtb inh 1, 3CLpro inhibitor 4, DUSP3 inh 15 and RecA intein inh 8.
